D2 ag-1: Beta-Arrestin HTS for Positive Allosteric Modulators of the Human D2 Dopamine Receptor: Agonists | D(2) dopamine receptor (Homo sapiens), P14416 | DiscoveRx PathHunter D2 beta-arrestin, luminescence, 90 min; 100% = 57 uM dopamine signal | activation, % (test concentration not listed) | 0.084% of 360,000 active; in the data active means activation above about 40%; inconclusive means between about 15% and that limit
Target sequence (P14416 whole entry, looked up): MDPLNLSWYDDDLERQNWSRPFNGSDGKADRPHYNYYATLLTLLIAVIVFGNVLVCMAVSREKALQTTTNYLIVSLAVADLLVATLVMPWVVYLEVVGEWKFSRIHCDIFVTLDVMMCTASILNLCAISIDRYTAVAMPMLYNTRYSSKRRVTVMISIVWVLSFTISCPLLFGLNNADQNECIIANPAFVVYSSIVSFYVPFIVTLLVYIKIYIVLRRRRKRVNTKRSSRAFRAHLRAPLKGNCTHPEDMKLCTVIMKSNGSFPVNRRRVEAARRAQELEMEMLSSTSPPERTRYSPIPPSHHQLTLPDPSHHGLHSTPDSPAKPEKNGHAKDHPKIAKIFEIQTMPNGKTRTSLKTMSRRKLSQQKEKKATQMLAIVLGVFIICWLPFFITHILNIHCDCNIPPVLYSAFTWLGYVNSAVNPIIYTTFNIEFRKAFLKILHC
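Agonist mode: compounds alone added to overnight-plated D2 PathHunter cells for 90 min at 37 C, with 57 uM final dopamine (EC100) defining full response. Beta-arrestin recruitment detected by chemiluminescent reagent, read after 1 h at ambient temperature.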
B2AR arrestin: qHTS assay of beta-arrestin-biased ligands of beta2-adrenergic receptor | beta-arrestin recruitment to beta2AR, cell-based reporter | AID 492947, 2010 | 0.02% of 330,000 active | Potency, µM (series often up to 46.1 µM), actives largely listed as activators | Beta-2 adrenergic receptor (Homo sapiens), P07550; active means well fitted activation curve with a large enough effect; inconclusive means small, poorly fitted or top-dose-only effect; further: nearly all actives have a fitted effect of over 65% in size
D2 PAM-1: Beta-Arrestin HTS for Positive Allosteric Modulators of the Human D2 Dopamine Receptor: Potentiators; potentiation, % (test concentration not listed); 0.23% of 360,000 active; DiscoveRx D2 beta-arrestin cells, luminescence, 90 min; 100% = 57 uM dopamine signal; D(2) dopamine receptor (Homo sapiens), P14416; AID 624464, 2012; in the data active means potentiation above about 50%; inconclusive means mostly about 30% to 49%
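PathHunter D2 cells, attached overnight at 37 deg C, received compound in DMSO plus dopamine at EC20 (50 nM final) for 90 min at 37 deg C. Beta-arrestin recruitment was read as luminescence after 1 h with detection reagent at ambient temperature.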
D2 PAM-2: HTS Assay for Positive Allosteric Modulators of the Human D2 Dopamine Receptor: Primary Screen for Potentiators. potentiation, % at 10 µM. HEK293 T-REx D2, calcium flux, EC20 dopamine potentiation. D(2) dopamine receptor (Homo sapiens), P14416. 0.34% of 340,000 active;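 active means potentiation over 3 SD above the plate norm, cut at about 30% in these data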
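Calcium flux readout, no-wash dye, 1 read/s. Inducible HEK293 Trex D2 line, overnight 30 C. Compound alone 180 s (agonist flags), then EC20 dopamine, another 180 s to score potentiation.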
D2 antag: HTS Assay for Allosteric Antagonists of the Human D2 Dopamine Receptor: Primary Screen for Antagonists | D(2) dopamine receptor (Homo sapiens), P14416 | HEK293 TREx D2 cells, calcium flux, dopamine EC80 | inhibition, % at 10 µM | 2% of 340,000 active | AID 485344, 2010; in the data active means inhibition above about 30%; inactive means below that, where a call was filed
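Cells plated overnight at 30 C with tetracycline; no-wash calcium dye, 30–90 min RT; 10 s baseline; compound pinned; 180 s read; EC80 dopamine added; another 180 s read.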
D2 ag-2: HTS Assay for Allosteric Agonists of the Human D2 Dopamine Receptor: Primary Screen for Agonists. 0.53% of 340,000 active. HEK293 T-REx D2 cells, calcium flux agonist mode. activation, % at 2 µM;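 active means activation over 3 SD above normal in the single-dose calcium agonist read, cut at about 30% in these data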
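Calcium-flux readout, 1 cycle/sec over 180 s following compound pin transfer, in inducible HEK293 Trex D2 cells (force-coupled); dopamine controls included. Positive calcium responses during this window marked compounds as potential agonists.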
Hits are given with their value; i = inactive; ? = inconclusive; nt = no result shown. The list is not random: actives were taken first. Their share in the collection is about 2.4%.

SMILES	D2 ag-1	B2AR arrestin	D2 PAM-1	D2 PAM-2	D2 antag	D2 ag-2
CN(C)S(=O)(=O)c1ccc(NC(=O)C2CC(=O)N(Cc3ccccc3)C2)cc1 (stereo not drawn)	i	i	i	31	i	i
CCn1cc(C(=O)OCC(=O)c2cc(C)n(-c3cccc(C(F)(F)F)c3)c2C)c(=O)c2ccc(C)nc21	i	i	i	31	i	i
CCN1CCCC1CNC(=O)c1cc(NC(C)=O)c(N(C)C)cc1OC (stereo not drawn)	i	i	i	i	69	i
COc1cc(C(=O)NCC(=O)N/N=C/c2ccc(-c3ccc([N+](=O)[O-])cc3)o2)cc(OC)c1OC	i	i	i	i	i	i
CCc1c(O)nc(SCC(=O)N(CC)CC)[nH]c1=O	i	i	i	i	34	i
CC(C)c1nnc(SCC(=O)NCCC2=CCCCC2)n1N	i	i	i	i	i	i
CCOc1ccc(C(=O)NCC(=O)OCc2c(C)noc2C)cc1OCC	i	i	i	i	37	i
O=C(c1cc([N+](=O)[O-])ccc1Cl)N1CCN(c2ccc(F)cc2)CC1	i	i	i	i	i	i
COc1ccc(-c2cc(C(F)F)n3ncc(C(=O)N4CCc5ccccc54)c3n2)cc1	i	i	i	i	i	i
O=C(N/N=C/C=C/c1ccccc1[N+](=O)[O-])c1cccs1	i	i	i	i	39.2	i
O=C(CCc1ccccc1)NNC(=S)NCc1ccc(Cl)cc1	i	i	i	i	i	i
CCOc1ccc2[nH]c(=O)c(CN(CCO)C(c3nnnn3C3CCCCC3)C(C)C)cc2c1 (stereo not drawn)	i	i	i	i	35	i
CCN(CC)CCN(C(=O)c1ccc2c(c1)CCCC2)c1nc2c(C)cccc2s1	i	i	i	i	60	i
O=C1CCCN1CCCN=c1c([N+](=O)[O-])nn(-c2ccc(Cl)cc2)n1O	i	i	52	i	nt	nt
CCOCCCNC(=O)c1c(C)[nH]c(C(=O)OCC)c1C	i	i	i	nt	nt	nt
COc1ccccc1NC(=O)CN1C(=O)CSc2ccc(S(=O)(=O)N3CCCC3)cc21	nt	nt	nt	i	nt	i
CC(=O)c1ccc(NC(=O)c2ccc3nc(-c4ccco4)c(-c4ccco4)nc3c2)cc1	i	i	76	nt	nt	nt
COc1cc2[nH]c(-c3ccc(C)cc3)cc(=O)c2cc1OC	i	i	i	i	83.9	i
CCOC(=O)c1c(C)oc2c1c1c(c3ccccc32)OCN(Cc2cccnc2)C1	?	i	113	i	i	i
COc1ccc(NC(=O)N2CCN(S(C)(=O)=O)CC2)cc1	i	i	i	i	34	i
Cc1ccc(-n2cc(-c3ccccc3)c3c(N4CCC(C)CC4)ncnc32)cc1Cl	nt	nt	nt	i	nt	i
CCOc1ccc(N2C(=O)CC(N3CCC(O)(c4ccc(Br)cc4)CC3)C2=O)cc1 (stereo not drawn)	i	i	i	i	i	i
O=C(Oc1ccc(-c2nnco2)cc1)N1CCCCC1	i	i	i	34.5	i	i
CCOc1cc(NC(=S)NCc2ccco2)c(OCC)cc1NC(C)=O	i	i	i	i	i	i
Cc1ccc(CC(=O)NCc2ccc(Cl)cc2)cc1	i	i	i	i	53	i
SMILES	D2 ag-1	B2AR arrestin	D2 PAM-1	D2 PAM-2	D2 antag	D2 ag-2
COc1cccc(OC)c1C(=O)NCCSC1CCCCC1	i	i	i	i	40.5	i
O=C(CNC(=O)c1cccs1)NCC(=O)OCc1ccc(F)cc1	i	i	i	35.1	i	i
COc1cccc(NC(=S)N2CCN(c3ccccn3)CC2)c1	?	i	i	i	i	32
O=C(N/N=C/c1cccc2ccccc12)c1cc2ccccc2o1	i	i	i	i	52.0	i
CN(C)S(=O)(=O)c1ccc(C(=O)OCCc2ccccc2)cc1	i	i	i	37	i	i
CCC1CCC(N2CCN(c3ccccc3F)CC2)CC1 (stereo not drawn)	i	i	i	i	37	i
Cc1c(C(=O)N2CCN(c3ccccn3)CC2)sc2ncnc(N3CCN(c4ccccc4)CC3)c12	i	nt	i	nt	nt	nt
Cc1ccc(-c2noc(CN(C(=O)C(c3ccccc3)c3ccccc3)C(C)C)n2)cc1	i	i	i	nt	nt	nt
Oc1ccc2ccccc2c1C1Nc2cccc3cccc(c23)N1	?	i	50.5	i	i	i
Cc1ccc(N(C)C(=O)C2CCN(S(=O)(=O)c3ccc4c(c3)oc(=O)n4C)CC2)cc1	i	i	i	i	i	i
Cc1ccc(NC(=O)C(C)N2CCCC2)cc1Cl (stereo not drawn)	i	i	i	i	33.1	i
CCN(CC)CCN(C(=O)c1ccc2c(c1)CCCC2)c1nc2ccc(F)cc2s1	i	i	i	i	i	i
O=C(N/C=N/OCc1ccc(Cl)cc1Cl)NOCc1c(Cl)cccc1Cl	i	nt	i	i	30.7	i
c1ccc(-c2ccc3nncn3c2)cc1	i	nt	i	nt	nt	nt
NC(=O)C1CC(=O)N(c2ccc(OCc3ccc(Cl)c(Cl)c3)cc2)C1 (stereo not drawn)	i	nt	i	nt	nt	nt
CCCCN1C2CCCC1CC(NC(=O)c1cccc(Cl)c1)C2 (stereo not drawn)	i	i	i	i	30.8	i
C=CCn1c(C)cc(C(=O)Cn2nc(C(=O)O)c3ccccc3c2=O)c1C	i	i	i	i	i	i
O=C(Nc1cccc(S(=O)(=O)C(F)F)c1)c1ccc(S(=O)(=O)N2CCCC2)cc1	i	i	i	i	59	i
COc1ccc(NC(=O)c2cccc(N3C(=O)C4C5C=CC(C5)C4C3=O)c2)cc1 (stereo not drawn)	i	i	i	i	i	i
Cc1ccc(S(=O)(=O)NCC(=O)OC(C)C(=O)c2ccccc2)cc1 (stereo not drawn)	i	i	i	i	30.9	i
O=C(Nc1ccccc1F)c1csc([C@@H]2C[C@H](O)[C@@H](CO)O2)n1	i	nt	i	nt	nt	nt
O=S(=O)(NCCN1CCOCC1)c1ccc(-c2ccc(S(=O)(=O)NCCN3CCOCC3)cc2)cc1	i	i	i	i	i	i
COc1ccc(C(C)(C)NC(=O)C2CCC(=O)N(C3CCCC3)C2)cc1OC (stereo not drawn)	i	i	i	i	i	i
N#CC(C#N)=C1C=C2C=C(N3CCOCC3)CCC2CC1 (stereo not drawn)	i	i	i	i	65	132
CC(C)(C)NCC(O)(c1ccc(Cl)cc1)c1ccc(Cl)cc1	i	i	i	i	i	i
OC1CCCN(c2c3c(nc4cc(-c5cccc(F)c5)nn24)CCCC3)C1 (stereo not drawn)	i	i	i	i	47	i
Oc1ccc(N=Nc2ccccc2)cc1	i	i	i	i	33	i

Compound activity: PubChem, National Center for Advancing Translational Sciences (NCATS)
